The sample as a whole holds a higher share of hits than the screen did.
mHTT CaM bind – disrupts binding of mutant huntingtin to calmodulin; P42858; AlphaScreen His-mHTT/GST-CaM binding, luminescence; inhibition, % at 15 µM; hit rate 3.6% among 190,000; AID 1671202;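 also: 0% = both proteins with DMSO and 100% = one protein alone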
Pf apPOL inh – Pf-apPOL DNA polymerase inhibition; Recombinant Pf-apPOL, molecular beacon fluorescence, 1.5 h; inhibition, % at 10 µM; hit rate 0.25% among 210,000
Numbers without * were called inactive; i = inactive; . = no result shown; + = active, no number. Rule as the data show it: active = inhibition above about 50%; inactive = the rest.

SMILES	mHTT CaM bind	Pf apPOL inh
COc1ccc(Cl)cc1Nc1nc(-c2ccncc2)cs1	-1.7	-2.9
O=C(CSc1ncn[nH]1)n1c2c(c3ccccc31)CCCC2	57.0*	5.0
Oc1oc(-c2ccccc2Br)nc1C=Nc1cccc(Cl)c1	4.0	-5.2
COc1ccc(C(C[N+](=O)[O-])c2c(O)cc(C)oc2=O)cc1 (stereo not given)	6.3	1.4
COc1ccc(N2CCN(CC(O)COc3ccc(Cl)cc3C)CC2)cc1 (stereo not given)	76.1*	-1.8
CCN1c2cc(C)ccc2-n2cccc2C12CCN(C(=O)NCc1cccc(OC)c1)CC2	34.1	1.5
COc1ccc(C)cc1NC(=O)N1CCCC2(C1)Nc1ccccc1NC2=NC(C)(C)C (stereo not given)	71.9*	-0.5
CCOC(=O)NC(=O)c1ccsc1NC(=O)c1nc2ccccc2s1	62.3*	8.4
Cc1ccc(NS(=O)(=O)c2cccc([N+](=O)[O-])c2)cc1Cl	8.0	-6.1
O=C(Nc1ccc(Cl)c(Cl)c1)c1ccc(F)c(S(=O)(=O)NCc2ccc(F)cc2)c1	0.0	-7.4
O=C(Nc1ccc(Nc2ccccc2)cc1)c1ccc(Br)o1	61.0*	-9.0
COc1cccc(-c2nnc3n2N=C(c2ccc(O)c(O)c2)CS3)c1	52.0*	-2.8
Cc1ccc(NC(=O)c2ccc(=O)n(CC(=O)N3CCCCC3)n2)cc1	-11.5	-7.1
COc1ccccc1NC(=O)N1CCN(C2=CC3=NC(C)CN3C=N2)CC1 (stereo not given)	3.9	-0.1
O=C(NC1CCCCC1)c1ccc(S(=O)(=O)N2CCCC2)cc1	1.1	-4.2
Fc1ccc(NCc2ccc3c(c2)OCCO3)cc1F	-14.2	2.0
COc1cc(Br)c(CNc2cc(C)ccc2C)cc1OC	41.8	-1.4
COc1ccc(-c2nc(C)cc(C)c2CNC(=O)c2cccc(OC)c2)cc1	-4.9	15.2
COc1ccc(N2CCN(C(=O)c3cccs3)C(C)C2=O)cc1OC (stereo not given)	-3.7	-4.8
CCOc1cccc2c1NC(c1ccc(C(=O)O)cc1)C1CC=CC21 (stereo not given)	63.0*	-5.9
COc1ccc2nc(NC(=O)Cn3c(-c4ccccc4F)nc4ccccc4c3=O)sc2c1	100.0*	-8.4
CSc1nnc(-c2cccs2)o1	.	-1.5
Cc1ccc(C2CC(c3cccs3)n3ncnc3N2)cc1 (stereo not given)	4.0	-1.8
COc1ccccc1Nc1nc(-c2cc(C)ccc2C)cs1	23.8	2.4
Cn1ccc2c(N(Cc3ccccc3)Cc3ccccc3)cc3c(c21)C1CCC3O1 (stereo not given)	42.7	3.7
SMILES	mHTT CaM bind	Pf apPOL inh
CCCN(C)C(=O)c1nc2ccccc2n(C)c1=O	-0.8	-1.4
COc1cc(OC)c(CNc2ccc3c(c2)CCC3)cc1Br	85.0*	0.7
COC(OC)C12c3ccccc3C(c3ccccc31)C1C(=O)N(c3ccc(C)cc3)C(=O)C12 (stereo not given)	6.0	2.2
COc1cccc(N2CCN(S(=O)(=O)c3ccc4[nH]c5c(c4c3)CCCC5)CC2)c1	55.4*	-3.8
CN(C)C(=O)NC(c1ccccc1)c1cc([N+](=O)[O-])c2cccnc2c1O (stereo not given)	100.0*	-10.1
O=C(O)c1cccc2c1NC(c1ccccc1[N+](=O)[O-])C1CC=CC21 (stereo not given)	92.0*	-9.2
Cc1c(C(C)(C)C)sc(=NS(=O)(=O)c2cccc([N+](=O)[O-])c2)n1C	29.0	-3.7
CN(C)CCOc1ccc(Br)cc1Cl	2.7	-1.6
COc1ccccc1C1CC(c2ccc(F)cc2)=NN1C(=O)CN1CCC(C)CC1 (stereo not given)	93.4*	-3.5
COc1ccc(C(=O)CN2C3=NCCN3c3ccccc32)cc1OC	-5.0	-3.4
COCC(=O)Nc1cccn2nc(C(C)C)nc12	-5.6	-2.1
Cc1ccc(C2CC(C(F)F)n3ncc(C(=O)Nc4cnn(Cc5ccccc5C)c4)c3N2)cc1 (stereo not given)	56.0*	-3.3
CN(CCCNC(=O)C1CCN(c2ccncc2)CC1)c1ccccc1	17.2	-7.7
O=S(=O)(Nc1cccc2cccnc12)c1cc(Cl)c(Cl)cc1Cl	.	-74.6
CCN1c2cc(C)ccc2-n2cccc2C12CCN(C(=O)c1ccccc1OC)CC2	8.5	-4.0
c1ccc(-c2nn(-c3ccccc3)[n+](-c3nn[nH]n3)n2)cc1	-6.1	12.3
COc1cccc(CNC(=O)CN(C)S(=O)(=O)c2ccc3[nH]c4c(c3c2)CCCC4)c1	35.8	-2.1
CCNC(=O)c1ccc2nnc(C3CC3)n2c1	-1.4	-4.6
O=C(C1c2ccccc2CCN1C(=O)C1CC1)N1CCN(c2ccc(F)cc2)CC1 (stereo not given)	55.5*	-2.0
N#CC1=C(N)N(c2cccc([N+](=O)[O-])c2)C2=C(C(=O)CCC2)C1c1ccsc1 (stereo not given)	11.0	-2.6
CCOc1ccc(N2C(=O)CS/C2=C(\C(Cl)=C(Cl)Cl)[N+](=O)[O-])cc1	57.0*	-9.6
